# Reference: PubChem BioAssay (EPA / NIEHS)
# Records with an inconclusive call do not appear. Some structures have more than one record in an assay (separate samples or runs), and their calls can disagree. Activity calls are given as the source filed them. Rule for the calls: active = hit-call score of the fitted dose curve at least 0.9, where 1 is the maximum; inconclusive = response in the unintended direction; inactive = score below 0.9.
# Molecular target: Nuclear receptor subfamily 1 group I member 2 (Homo sapiens) (UniProt O75469)
# Assay: ATG_PXR_TRANS: Attagene TRANS-FACTORIAL HepG2 Assay for human Pregnane X Receptor (PXR) (AID 2283008)
# Experimental: ATG_TRANS is a cell-based, multiplexed-readout assay that uses HepG2, a human liver cell line, with measurements taken at 24 hours after chemical dosing in a 24-well plate.ATG_PXR_TRANS is one of 30 assay component(s) measured or calculated from the ATG_TRANS assay. It is designed to make measurements of mRNA induction, a form of inducible reporter, as detected with fluorescence intensity signals by Reverse transcription polymerase chain reaction (RT-PCR) and Capillary electrophoresis technology.Data from the assay component ATG_PXR_TRANS was analyzed into 1 assay endpoint. This assay endpoint, ATG_PXR_TRANS, was analyzed in the positive analysis fitting direction relative to DMSO as the negative control and baseline of activity. Using a type of inducible reporter, measures of mRNA for gain-of-signal activity can be used to understand the reporter gene at the transcription factor-level as they relate to the gene NR1I2. Furthermore, this assay endpoint can be referred to as a primary readout, because this assay has produced multiple assay endpoints where this one serves a reporter gene function. To generalize the intended target to other relatable targets, this assay endpoint is annotated to the nuclear receptor intended target family, where the subfamily is non-steroidal.
# Human liver HepG2 cells are transiently transfected with multiple reporter transcription units (MRTUs) in 6-well plates using FuGene 6 reagent (Roche; 3 ml FuGene/1 mg DNA). The MRTU constructs are regulated by a cis-regulating element (promoter). […] A major difference between the CIS and TRANS system is that in CIS activities of endogenous TFs are measured, whereas the TRANS assay evaluates changes in activities of exogenous, chimeric NR-Gal4 proteins. […] At the end of 24 hour incubation, total RNA was isolated using TriZol reagent (Invitrogen). The isolated RNA is then reverse-transcribed using oligo(dT) primer and Mo-MLV reverse transcriptase (Invitrogen) with DNAse I (Ambion) treatment for 30 min. The one-tenth of the produced cDNA was amplified by PCR using Taq DNA polymerase (Invitrogen) and two reporter sequence-specific primers. The PCR products were fluorescently labeled by primer extension with 6-arboxyfluorescein (6-FAM) 5'-labeled reporter sequence-specific primer (2 min at 95 C, 20 s at 68 C and 10 min at 72 C) and these products were digested with 5U of HpaI (New England Biolabs) for 2h at 37 C. The fragments were purified using Qiaquick PCR columns (Qiagen), analyzed on an ABI 3130xL genetic analyzer (Applied Biosystems) with peak positions identified by using a set of X-rhodamine (ROX)-labeled MapMarker1000 molecular weight standards (BioVentures). The raw capillary electrophoresis data was processed using Attagraph software (Attagene).
# Sequence of Nuclear receptor subfamily 1 group I member 2 (Homo sapiens) (O75469 whole entry, looked up): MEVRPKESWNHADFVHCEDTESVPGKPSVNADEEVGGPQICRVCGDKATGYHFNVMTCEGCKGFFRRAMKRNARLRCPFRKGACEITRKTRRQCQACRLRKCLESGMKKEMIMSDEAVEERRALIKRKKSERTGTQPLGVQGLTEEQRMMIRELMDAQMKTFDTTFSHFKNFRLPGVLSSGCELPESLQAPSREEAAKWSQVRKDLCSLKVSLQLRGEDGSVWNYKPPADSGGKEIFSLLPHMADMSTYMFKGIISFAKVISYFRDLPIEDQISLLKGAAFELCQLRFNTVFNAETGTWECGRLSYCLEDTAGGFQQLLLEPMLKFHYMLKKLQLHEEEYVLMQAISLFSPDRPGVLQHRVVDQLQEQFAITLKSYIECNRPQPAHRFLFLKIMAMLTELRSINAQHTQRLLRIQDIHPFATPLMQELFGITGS
SMILES,outcome,AC50
C(=NC1CCCCC1)=NC1CCCCC1,inactive,
CC(C)OC(=O)Nc1ccccc1,inactive,
Cc1ccc(N)cc1Cl,inactive,
CC1CN1P(=O)(N1CC1C)N1CC1C (stereo not given),inactive,
ClCCBr,inactive,
CCCCCCCCc1ccc(O)cc1,inactive,7.55 µM (active)
COc1cc2c(cc1OC)[C@@]13CCN4CC5=CCO[C@H]6CC(=O)N2[C@H]1[C@H]6[C@H]5C[C@H]43,inactive,
CC(C)c1ccc(CO)cc1,inactive,
Clc1ccc(C2(Cn3cncn3)CC(Br)CO2)c(Cl)c1 (stereo not given),,0.762 µM (active)
COC[C@H](C)N(C(=O)CCl)c1c(C)csc1C,,33.7 µM (active)
O=C1C(Cl)=C(Cl)C(=O)c2ccccc21,inactive,
CCCCC(CC)CO[N+](=O)[O-] (stereo not given),inactive,
CN(CCCC(=O)c1cccnc1)N=O,inactive,
COS(=O)(=O)c1ccc(C)cc1,inactive,
Nc1ncc([N+](=O)[O-])s1,inactive,
Fc1ccc(C2(Cn3cncn3)OC2c2ccccc2Cl)cc1 (stereo not given),,2.24 µM (active)
C=C(C)C(=O)[O][Sn]([CH2]CCC)([CH2]CCC)[CH2]CCC,,0.286 µM (active)
C=CC(=O)OCCCCCC(C)C,inactive,
O=C(CCl)CCl,inactive,

SMILES,outcome,AC50
NC(=O)O,inactive,
CC(C)c1cccc(C(C)C)c1O,,4.74 µM (active)
CC(C)(c1ccccc1)c1ccc(O)c(C(C)(C)c2ccccc2)c1,,0.148 µM (active)
O=Cc1cccc(Oc2ccccc2)c1,inactive,
C[C@]12CCC(=O)C[C@@H]1CC[C@@H]1[C@@H]2CC[C@]2(C)[C@@H](O)CC[C@@H]12,inactive,11.9 µM (active)
CCC[CH2][Sn]([Cl])([Cl])[Cl],inactive,
CNC(=O)O/N=C/C(C)(C)S(C)=O (stereo not given),inactive,
CCCCP(CCCC)CCCC,,7.21 µM (active)
ClCc1cccnc1,inactive,
CC(=O)c1cc(C(C)(C)C)cc2c1CCC2(C)C,,5.5 µM (active)
C=CC(=O)N(C)C,inactive,
Oc1c(I)cc(I)cc1I,,6.69 µM (active)
CC(=[OH+])/C=C(/C)[O-].CC(=[OH+])/C=C(/C)[O-].CC(=[OH+])/C=C(/C)[O-].[Al],inactive,
COc1cc(OC)nc(NC(=O)NS(=O)(=O)c2ncccc2C(=O)N(C)C)n1,,100 µM (active)
CCC[CH2][Sn]([CH2]CCC)([CH2]CCC)[O]C(=O)c1ccccc1,,0.344 µM (active)
C1CCC(NC2CCCCC2)CC1,inactive,
OCc1ccco1,inactive,
Cc1cc(Cl)ccc1O[C@H](C)C(=O)O,inactive,
ClC1=C(Cl)[C@]2(Cl)[C@H]3[C@H]([C@H]4C=C[C@H]3C4)[C@@]1(Cl)C2(Cl)Cl,,0.794 µM (active)
